Sampled rows, rich in hits. Any-hit rate of the full collection: about 20%.
Cycloheximide cs – Cycloheximide Counterscreen for Small Molecule Inhibitors of Shiga Toxin. cell reporter, cycloheximide protein synthesis inhibition counterscreen. 300,000 compounds, 12% hits. max response, %; in the data active = max response mostly above about 13%, no sharp cut-off; inactive = mostly below about 14%; also: read at 38.3 µM for the half of the compounds with a filed dose
Pf growth 96h – Primary qHTS for delayed death inhibitors of the malarial parasite plastid, 96 hour incubation; P. falciparum luciferase reporter growth, 96 h; Potency, µM (series often up to 28.7 µM), actives largely listed as inhibitors; 320,000 compounds, 6.9% hits
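P. falciparum expressing integrated firefly luciferase, in erythrocytes at 2% hematocrit, 0.05% parasitemia, incubated with compounds 96 h at 37 C, 5% CO2. Growth inhibition read as loss of luminescence; two-generation exposure targets delayed-death apicoplast inhibitors.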
Shiga inhibitor – A qHTS for Small Molecule Inhibitors of Shiga Toxin; 290,000 compounds, 9.2% hits; Vero cells, Shiga toxin protein synthesis inhibition reporter; inhibition, % at 38.7 µM; AID 2315, 2010; in the data active = inhibition mostly above about 28%, no sharp cut-off; inactive = mostly below about 43%
HCMV antiviral – qHTS Assay for inhibitors of the human cytomegalovirus (HCMV) | HFF cells, HCMV-luciferase reporter, 72 h; active compounds read low | activity change, negative = inhibition, % at 57.5 µM | 410,000 compounds, 4.5% hits; in the data active = activity change below about -60%; inconclusive = no clear call, values can overlap the other calls; inactive = above about -39%
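Two-dose cell screen: HFF monolayers treated with compounds and infected with luciferase-expressing HCMV at 1 PFU/cell, 72 h at 37C, then lysed for luciferase measurement.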
Pf growth 48h – Primary qHTS for delayed death inhibitors of the malarial parasite plastid, 48 hour incubation | P. falciparum luciferase growth in erythrocytes, 48 h | Potency, µM (series often up to 28.7 µM), hits mostly inhibitors | 310,000 compounds, 5.9% hits
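Growth was read as firefly luciferase luminescence after a 48 h, 37 C, 5% CO2 exposure of compounds to reporter-bearing P. falciparum cultures (0.1% parasitemia, 2% hematocrit final) in Albumax-supplemented RPMI 1640.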
A number is an active result; [ ] = another dose, or the depositor's remark. Unless noted, calls follow the shape of the dose curve; as a rule, active = well fitted inhibition curve with a large enough effect; inconclusive = small, poorly fitted or top-dose-only effect, or another doubt; inactive = no such curve, though single readings can be large or run the other way.

Screening O=C(COC(=O)c1nn(CCO)c(=O)c2ccccc12)Nc1ccc(Cl)c(Cl)c1 returned HCMV antiviral inactive.
Cc1cccc(OCC(=O)Nc2cccc3nsnc23)c1 was read as Cycloheximide cs inactive, Pf growth 96h inactive, Shiga inhibitor inactive and HCMV antiviral inconclusive.
CSc1ccc(CCNC(=O)CCn2c(=O)c3cccn3c3cccnc32)cc1 was read as HCMV antiviral inactive.
For COc1cc(C(=O)N/N=C(\C)Cn2nc([N+](=O)[O-])cc2C)ccc1O the results were Cycloheximide cs inactive, Pf growth 96h inactive, Shiga inhibitor inactive, HCMV antiviral inactive and Pf growth 48h inactive.
For CSc1nc(O)c(N=Nc2ccc(F)cc2F)c(=O)[nH]1 the results were Cycloheximide cs 30, Pf growth 96h inactive, Shiga inhibitor 54, HCMV antiviral inconclusive and Pf growth 48h inactive.
COc1ccc(N2CCN(C(c3ccccc3OC)c3nnnn3C3CCCC3)CC2)cc1 (centres undefined) was read as Cycloheximide cs inactive, Shiga inhibitor inactive, HCMV antiviral inactive and Pf growth 48h 15µM.
`COc1ccccc1Nc1nc(N)nc(CN2CCCCC2)n1` gave Cycloheximide cs inactive, Pf growth 96h inactive, Shiga inhibitor inactive, HCMV antiviral inactive and Pf growth 48h inactive.
CCC(Sc1nnc(-c2ccc(OC)cc2)c(-c2ccc(OC)cc2)n1)C(=O)Nc1cccc(OC)c1 (centres undefined) was read as HCMV antiviral inactive.
`Cc1cccc(C)c1OCc1cc(C(=O)N(Cc2nccn2C)C(C)C)no1` gave Cycloheximide cs 19, Pf growth 96h inactive, Shiga inhibitor inactive, HCMV antiviral inactive and Pf growth 48h inconclusive.
For NC(CSC1(c2ccc(F)cc2)c2ccccc2-c2ccccc21)C(=O)O (centres undefined) the results were HCMV antiviral -67.8.
Screening O=C1NCCc2cc3c(cc21)OCO3 returned Cycloheximide cs inactive, Pf growth 96h inconclusive, Shiga inhibitor inactive, HCMV antiviral inactive and Pf growth 48h inactive.
For COc1cc2c(cc1NC(=O)COc1ccccc1OC)oc1ccccc12 the results were Cycloheximide cs inactive, Pf growth 96h inactive, Shiga inhibitor inactive, HCMV antiviral inactive and Pf growth 48h inactive.
For CCc1cccc2c(C(=S)N3CCCC3)c[nH]c12 the results were Cycloheximide cs 15, Pf growth 96h inactive, Shiga inhibitor inactive, HCMV antiviral inactive and Pf growth 48h inactive.
`Oc1cccc(C(Nc2ccccn2)c2ccc3cccnc3c2O)c1Cl` (centres undefined) gave HCMV antiviral -82.
For Cc1ccc(S(=O)(=O)NC(CC(C)C)C(=O)Nc2ccncc2)cc1 (centres undefined) the results were Pf growth 96h 5.86µM, HCMV antiviral inactive and Pf growth 48h 5.22µM.
Screening c1ccc(OCCSc2nc3ccccc3o2)cc1 returned Cycloheximide cs 21.5, Pf growth 96h inconclusive, Shiga inhibitor 98.9, HCMV antiviral inactive and Pf growth 48h inactive.
For CCN(CC)CCN1C(=O)C(=O)/C(=C(/O)c2ccc(S(=O)(=O)N3CCOCC3)cc2)C1c1ccc(Cl)cc1 (centres undefined) the results were Cycloheximide cs inactive, Pf growth 96h inactive, Shiga inhibitor inactive, HCMV antiviral inactive and Pf growth 48h inactive.
CC(=O)c1ccc(N2CCN(C(=O)CCC(=O)c3cccs3)CC2)cc1 was read as Cycloheximide cs inactive, Pf growth 96h inconclusive, Shiga inhibitor inactive, HCMV antiviral -82.4 and Pf growth 48h inactive.
`COc1ccc(C2CN=NC23CCc2ccccc2C3=O)cc1` (centres undefined) gave Cycloheximide cs inactive, Pf growth 96h inconclusive, Shiga inhibitor inactive, HCMV antiviral inactive and Pf growth 48h 13.1µM.
Screening CCOC(=O)c1ccc(NC(=O)CN2Cc3ccccc3C2=O)cc1 returned HCMV antiviral inactive.
`Cc1ccc(C)c(CS(=O)(=O)c2cn(CC(=O)N3CCCCC3)c3ccccc23)c1` gave Cycloheximide cs inactive, Pf growth 96h inactive, Shiga inhibitor inactive, HCMV antiviral inactive and Pf growth 48h inconclusive.
Screening COc1ccccc1N1CCN(C(=O)Cc2c(C(=O)O)[nH]c3ccc(Cl)cc23)CC1 returned Cycloheximide cs inactive, Pf growth 96h inactive, Shiga inhibitor inactive, HCMV antiviral inactive and Pf growth 48h 10µM.
`Cc1cc(C)n(-c2ccc(C(=O)Nc3cccnc3Cl)cc2)n1` gave Cycloheximide cs inactive, Pf growth 96h inactive, Shiga inhibitor inactive, HCMV antiviral inactive and Pf growth 48h inactive.
Cc1cc(C)c2nc(N3CCCC(C(=O)NC4CCCC4)C3)sc2c1 (centres undefined) was read as Cycloheximide cs inactive, Pf growth 96h 5.22µM, Shiga inhibitor inactive, HCMV antiviral inactive and Pf growth 48h inactive.
Screening COCCNC(=S)N1CCN(c2nc(-c3ccc(Cl)cc3)cs2)CC1 returned Cycloheximide cs inactive, Pf growth 96h inconclusive, Shiga inhibitor inactive, HCMV antiviral inconclusive and Pf growth 48h inactive.
Cc1ccc(S(=O)(=O)NC2CCCCCCC2)cc1 was read as Cycloheximide cs inactive, Pf growth 96h 8.3µM, Shiga inhibitor inactive, HCMV antiviral inactive and Pf growth 48h inactive.
Screening Cc1[nH]c2ccc(F)cc2c1CCN(Cc1cccnc1)C(=S)Nc1ccc(F)cc1 returned Cycloheximide cs inactive, Pf growth 96h 7.38µM, Shiga inhibitor inactive, HCMV antiviral inactive and Pf growth 48h 4.15µM.
Cc1ccc(NC(=S)Nc2ccc(F)cc2)cc1C was read as Cycloheximide cs inactive, Pf growth 96h inactive, Shiga inhibitor inactive, HCMV antiviral inconclusive and Pf growth 48h inconclusive.
Screening COc1cccc(CNC(=O)CCC2CCCN(C(=O)c3cccnc3SC)C2)c1 (centres undefined) returned Cycloheximide cs inactive, Pf growth 96h inactive, Shiga inhibitor inactive, HCMV antiviral inactive and Pf growth 48h inactive.
For Brc1ccc(/C=N/Nc2nncc(-c3ccccc3)n2)o1 the results were Cycloheximide cs inactive, Pf growth 96h inconclusive, Shiga inhibitor inactive, HCMV antiviral inconclusive and Pf growth 48h inactive.
CCOC(=O)c1sc(-c2ccc(OC)cc2)cc1N was read as Cycloheximide cs 44, Pf growth 96h inactive[5.75 µM], Shiga inhibitor 132, HCMV antiviral inactive and Pf growth 48h inactive.
Screening CC1(C)N=C(N)N=C(N)N1c1cccc(C(=O)O)c1 returned Cycloheximide cs inactive, Shiga inhibitor inactive, HCMV antiviral inconclusive and Pf growth 48h inactive.
`Cc1cc(C)nc(/N=C(\N)Nc2ccc(S(=O)(=O)Nc3nccc(C)n3)cc2)n1` gave Cycloheximide cs inactive, Pf growth 96h 4.1µM, Shiga inhibitor inactive, HCMV antiviral inactive and Pf growth 48h inactive.
`O=C(NCC(c1cccnc1)N1CCOCC1)C(=O)Nc1cccc(Cl)c1` (centres undefined) gave HCMV antiviral inactive.
`COCCN(C(=O)c1snc(C(N)=O)c1N)C(C(=O)NC1CCCC1)c1cc(OC)c(OC)c(OC)c1` (centres undefined) gave Cycloheximide cs inactive, Pf growth 96h inconclusive, Shiga inhibitor inactive, HCMV antiviral inactive and Pf growth 48h inactive.
For C1CC(CN2CCOCC2)CN(Cc2nc(CC3CC3)no2)C1 (centres undefined) the results were Cycloheximide cs inactive, Pf growth 96h inactive, Shiga inhibitor inactive, HCMV antiviral inactive and Pf growth 48h inactive.
`COc1ccc(CCNC(=O)C2CCN(S(=O)(=O)c3cccc4nsnc34)CC2)cc1OC` gave Cycloheximide cs inactive, Shiga inhibitor inactive, HCMV antiviral inactive and Pf growth 48h inconclusive.

Screening results (PubChem BioAssay)
